From PubChem BioAssay (NCATS)
Inconclusive results are not listed. Calls of active or inactive are those of the source. Unless noted, the call rests on the fitted dose curve; in most records, active means well fitted curve in the direction sought with a large enough effect; inconclusive means small, poorly fitted or top-dose-only effect, or another doubt; inactive means no such curve, though single readings can be large; an effect the other way counts as inactive or inconclusive.

Experiments:
[1] = target: Glucocorticoid receptor (Homo sapiens) (UniProt P04150); experiment: GR-GFP Redistribution (AID 450;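 active means compounds whose dose series gives a full or clear partial fitted curve of increased nuclear translocation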; further: potency means the concentration at half of the fitted maximal effect); conditions: U2OS GR-GFP nuclear translocation, laser cytometry, 2 h
[2] = target: Glucocorticoid receptor (Homo sapiens) (UniProt P04150); experiment: GR-EFC Redistribution (AID 451; calls by dose curve; further: potency means the concentration at half of the fitted maximal effect); conditions: CHO-K1 GR-EFC translocation, beta-gal luminescence, 2 h
Outline: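 Translocation of GR-ED fusion to nuclear EA restores b-gal, read by luminescence after 1 h room-temperature detection. Engineered CHO-K1 biosensor cells, 1,000/well, exposed 2 h at 37 C to titrations up to 46 uM final.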

[3] = target: Mitogen-activated protein kinase 10 (Mus musculus) (UniProt Q61831); experiment: JNK3 AlphaScreen Assay (AID 530; active means well fitted curve in either direction with a large enough effect, not every such curve was filed as active;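 further: kinase came from lysate of stimulated human HepG2 cells; signal reports phosphorylation of biotinylated GST-cJun 1-79 at Ser73 with 10 µM ATP; on the % scale 0 is the no-effect control and ±100 the full control effect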)
Outline: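 Room-temperature AlphaScreen kinase assay; pre-activated HepG2 lysate as JNK3 source, biotin-GST-cJun(1-79) substrate, 10 uM ATP, compound 15 min preincubation.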

[4] = target: 3',5'-cyclic-AMP phosphodiesterase 4B (Homo sapiens) (UniProt Q07343); experiment: qHTS Assay for Inhibitors of PDE-IV (AID 607; active means well fitted activation curve with a large enough effect in the main read-out, with a control signal flat, not every such curve was filed as active; further: % of control where 0% means no effect)
Outline: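 Live HEK293 cells with a modified cyclic nucleotide-gated (CNG) channel report intracellular cAMP via membrane-potential dye fluorescence (ex 535/em 590 nm). Endogenous PDE-IV was targeted. Compounds were tested at up to 22.9 uM final; RO 20-1724 100 uM served as control.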

[5] = target: Cytochrome P450 3A4 (Homo sapiens) (UniProt P08684); experiment: qHTS Assay for Activators of Cytochrome P450 3A4 (AID 885); further: nearly all actives have a fitted effect of over 65% in size
Outline: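 Quantitative HTS format: compounds preincubated with 20nM human CYP3A4 and Luciferin-PPXE substrate at KM, reaction started by NADPH regeneration, stopped after 60 min, luciferase luminescence read 20 min later.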

[6] = qHTS Assay for Lipid Storage Modulators (AID 1519; calls by dose curve; on activity change, negative = inhibition: on the % scale 0 is the no-effect control and ±100 the full control effect); conditions: Drosophila S3 cells, BODIPY lipid droplet/cell ratio, laser cytometry, cells loaded with oleic acid
Outline: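 Cells seeded at 5,000 per well were treated with compounds over a concentration series and loaded with oleic acid (400 uM, as added). Lipid droplet fluorescence (488 nm excitation, 500-530 nm channel) was read by laser-scanning cytometry and normalized to 20 uM Triacsin C.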

[7] = target: Ubiquitin carboxyl-terminal hydrolase 1 (Homo sapiens) (UniProt O94782); experiment: Inhibitors of USP1/UAF1: Pilot qHTS (AID 504865);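 further: rhodamine fluorescence freed from ubiquitin-rhodamine substrate followed over time; top concentration of the series differs between compounds; on the % scale 0 is the no-effect control and ±100 the full control effect; nearly all actives have a fitted effect of over 35% in size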
Outline: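 USP1/UAF1 complex at 1 nM preincubated 15 min at room temperature with compound, then Ub-Rho substrate added at 150 nM final. Fluorescence (480/540 nm) read kinetically in 50 mM HEPES pH 7.8, 0.5 mM EDTA, 1 mM TCEP, 0.1 mg/ml BSA, 0.01% Tween-20.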

[8] = target: DNA dC->dU-editing enzyme APOBEC-3G (Homo sapiens) (UniProt Q9HC16); experiment: qHTS for inhibitors of Vif-A3G interactions: Validation (AID 588379); further: 0% is about no effect
Outline: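 HeLa cells stably expressing Vif and A3G-eYFP, 700 cells/well, incubated overnight at 37 deg C, then exposed to compound overnight at 37 deg C. Inhibition of Vif-mediated degradation read as increased yellow fluorescence (Ex 488/Em 500-530) by laser-scanning cytometry.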

[9] = Primary qHTS for small molecule stabilizers of the endoplasmic reticulum resident proteome: Secreted ER Calcium Modulated Protein (SERCaMP) assay (AID 1508630); further: on the % scale 0 is the no-effect control and ±100 the full control effect
Outline: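 GLuc-SERCaMP-expressing SH-SY5Y cells, pretreated 16 h with compound, are challenged with thapsigargin to empty ER calcium stores; after 4 h, coelenterazine is added directly to the medium and luminescence is imaged.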

Chain of Glucocorticoid receptor (Homo sapiens) (P04150 whole entry, looked up, the tested form may be a part): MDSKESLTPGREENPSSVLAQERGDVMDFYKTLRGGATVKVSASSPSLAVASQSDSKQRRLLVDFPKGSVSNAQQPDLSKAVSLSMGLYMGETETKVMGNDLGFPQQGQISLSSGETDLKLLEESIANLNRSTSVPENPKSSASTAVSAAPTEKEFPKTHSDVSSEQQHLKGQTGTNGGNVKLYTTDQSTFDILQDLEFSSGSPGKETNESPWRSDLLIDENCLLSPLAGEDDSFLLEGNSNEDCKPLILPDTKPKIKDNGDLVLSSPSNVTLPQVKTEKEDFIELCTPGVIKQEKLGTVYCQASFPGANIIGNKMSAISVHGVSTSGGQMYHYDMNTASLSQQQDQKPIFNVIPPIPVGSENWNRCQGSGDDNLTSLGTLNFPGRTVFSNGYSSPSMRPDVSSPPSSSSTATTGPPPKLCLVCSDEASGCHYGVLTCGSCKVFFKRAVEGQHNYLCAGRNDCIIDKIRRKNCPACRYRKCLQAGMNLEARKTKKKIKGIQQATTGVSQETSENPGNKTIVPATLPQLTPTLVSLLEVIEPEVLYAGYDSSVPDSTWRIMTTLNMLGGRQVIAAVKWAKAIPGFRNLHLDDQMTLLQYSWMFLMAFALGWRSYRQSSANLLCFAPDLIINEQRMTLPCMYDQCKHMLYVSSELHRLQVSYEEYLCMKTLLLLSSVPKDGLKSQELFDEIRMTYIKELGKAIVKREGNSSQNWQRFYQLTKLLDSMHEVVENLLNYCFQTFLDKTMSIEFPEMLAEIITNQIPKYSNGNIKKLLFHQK
Chain of 3',5'-cyclic-AMP phosphodiesterase 4B (Homo sapiens) (Q07343 whole entry, looked up): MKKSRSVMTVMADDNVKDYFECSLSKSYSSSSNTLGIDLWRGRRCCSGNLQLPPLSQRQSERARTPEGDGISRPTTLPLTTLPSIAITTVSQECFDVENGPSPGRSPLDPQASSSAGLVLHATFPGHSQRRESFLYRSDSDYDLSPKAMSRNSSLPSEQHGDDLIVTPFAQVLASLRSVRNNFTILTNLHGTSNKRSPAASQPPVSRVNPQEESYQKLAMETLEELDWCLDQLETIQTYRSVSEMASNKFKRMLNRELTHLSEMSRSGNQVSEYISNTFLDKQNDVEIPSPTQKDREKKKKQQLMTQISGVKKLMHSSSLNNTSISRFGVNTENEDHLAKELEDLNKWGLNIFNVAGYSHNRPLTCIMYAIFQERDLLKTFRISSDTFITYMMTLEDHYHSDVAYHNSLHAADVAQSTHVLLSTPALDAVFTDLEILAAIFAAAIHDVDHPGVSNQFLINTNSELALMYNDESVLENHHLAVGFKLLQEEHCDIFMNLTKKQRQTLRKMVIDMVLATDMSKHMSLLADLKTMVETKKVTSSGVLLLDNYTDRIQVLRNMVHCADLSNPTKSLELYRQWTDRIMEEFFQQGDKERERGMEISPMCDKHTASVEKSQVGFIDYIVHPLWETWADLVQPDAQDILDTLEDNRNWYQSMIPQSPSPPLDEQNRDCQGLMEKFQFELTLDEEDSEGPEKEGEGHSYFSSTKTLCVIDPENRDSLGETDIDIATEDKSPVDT
Chain of Ubiquitin carboxyl-terminal hydrolase 1 (Homo sapiens) (O94782 whole entry, looked up): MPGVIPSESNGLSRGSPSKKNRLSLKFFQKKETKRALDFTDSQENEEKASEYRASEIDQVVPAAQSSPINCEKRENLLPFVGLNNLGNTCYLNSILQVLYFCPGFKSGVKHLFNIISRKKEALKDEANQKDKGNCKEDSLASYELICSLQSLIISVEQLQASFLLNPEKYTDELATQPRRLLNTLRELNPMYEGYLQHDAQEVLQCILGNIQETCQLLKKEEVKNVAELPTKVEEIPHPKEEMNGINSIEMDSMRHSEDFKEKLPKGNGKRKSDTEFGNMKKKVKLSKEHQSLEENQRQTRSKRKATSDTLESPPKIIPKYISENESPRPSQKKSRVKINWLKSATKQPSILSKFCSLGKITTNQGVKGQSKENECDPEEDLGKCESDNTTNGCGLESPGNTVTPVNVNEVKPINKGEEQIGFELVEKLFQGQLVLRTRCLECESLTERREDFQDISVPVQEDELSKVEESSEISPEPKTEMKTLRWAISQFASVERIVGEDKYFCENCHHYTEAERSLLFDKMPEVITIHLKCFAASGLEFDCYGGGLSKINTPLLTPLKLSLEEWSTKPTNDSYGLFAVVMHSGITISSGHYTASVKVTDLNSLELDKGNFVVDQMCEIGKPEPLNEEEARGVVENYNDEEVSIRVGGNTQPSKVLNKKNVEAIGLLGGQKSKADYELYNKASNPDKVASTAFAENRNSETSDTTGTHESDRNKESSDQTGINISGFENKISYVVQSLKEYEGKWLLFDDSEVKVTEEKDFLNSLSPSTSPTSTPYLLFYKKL
Chain of DNA dC->dU-editing enzyme APOBEC-3G (Homo sapiens) (Q9HC16 whole entry, looked up): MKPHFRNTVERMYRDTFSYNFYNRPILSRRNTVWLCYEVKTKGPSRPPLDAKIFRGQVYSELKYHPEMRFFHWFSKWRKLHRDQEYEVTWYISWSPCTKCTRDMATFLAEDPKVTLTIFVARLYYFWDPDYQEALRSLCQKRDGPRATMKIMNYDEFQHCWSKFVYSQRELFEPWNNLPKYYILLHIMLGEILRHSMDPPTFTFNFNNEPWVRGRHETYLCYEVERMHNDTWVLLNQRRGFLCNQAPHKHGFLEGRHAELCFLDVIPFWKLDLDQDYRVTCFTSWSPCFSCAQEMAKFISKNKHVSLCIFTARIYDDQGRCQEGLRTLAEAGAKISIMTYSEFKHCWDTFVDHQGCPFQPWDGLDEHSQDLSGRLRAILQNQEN
Chain of Cytochrome P450 3A4 (Homo sapiens) (P08684 whole entry, looked up): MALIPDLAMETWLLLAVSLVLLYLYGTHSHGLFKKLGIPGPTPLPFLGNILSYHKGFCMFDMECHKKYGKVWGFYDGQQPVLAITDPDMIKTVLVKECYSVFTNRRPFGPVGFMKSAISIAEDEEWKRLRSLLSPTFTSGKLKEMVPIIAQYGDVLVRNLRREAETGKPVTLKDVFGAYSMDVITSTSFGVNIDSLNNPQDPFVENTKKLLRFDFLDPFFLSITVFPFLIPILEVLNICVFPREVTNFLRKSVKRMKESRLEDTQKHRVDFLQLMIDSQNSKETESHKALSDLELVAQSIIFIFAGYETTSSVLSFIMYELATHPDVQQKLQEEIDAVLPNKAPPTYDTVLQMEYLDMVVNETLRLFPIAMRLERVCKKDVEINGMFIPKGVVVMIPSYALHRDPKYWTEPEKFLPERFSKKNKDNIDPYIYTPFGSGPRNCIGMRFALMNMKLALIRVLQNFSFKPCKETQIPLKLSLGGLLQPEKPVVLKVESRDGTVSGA

C=CCN1C[C@H](C)N([C@@H](c2ccccc2)c2ccc(C(=O)N(CC)CC)cc2)C[C@H]1C
inactive: Potency [1] > 46 µM | Potency [2] > 46 µM | outcome [3] | Potency [4] | Potency [5] | activity change, negative = inhibition ([6]; at 57.5 µM (top of the series)) 7.78% | Potency [7] | Potency [8] | Potency [9]
14.7%: max response ([6]; measured here: cell count channel max response)
20%: max response ([6]; measured here: lipid channel max response)
